Bioassay records deposited in PubChem BioAssay by National Center for Advancing Translational Sciences (NCATS).
HEK293 tox: cytotoxic compounds in HEK 293 cells. HEK 293 viability, ATP luminescence (CellTiter-Glo), 48-72 h. Potency, µM (titrated, usually from 115 µM), for inactives: at the top dose activity change, negative = cytotoxicity, most hits filed as inhibitors. 94,000 tested, 6.6% active. AID 1345083; note: nearly all actives have a fitted effect of over 60% in size
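HEK 293 seeded at 250 cells/well receive compound via pintool. After 48 or 72 hr at 37 degree Celsius, 5% CO2 and 95% humidity, CellTiter-Glo is dispensed and luminescence read following 10 min at room temperature.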
GPT2 inh: blocks human glutamate pyruvate transaminase 2; Q8TD30; Recombinant GPT2, coupled pyruvate oxidase/HRP Amplex Red fluorescence; Potency, µM (top dose mostly 57.7 µM), without a hit: at the top dose activity change, negative = inhibition, actives largely listed as inhibitors; 100,000 tested, 0.25% active; AID 1671188; note: nearly all actives have a fitted effect of over 60% in size
Target sequence (Q8TD30 whole entry, looked up): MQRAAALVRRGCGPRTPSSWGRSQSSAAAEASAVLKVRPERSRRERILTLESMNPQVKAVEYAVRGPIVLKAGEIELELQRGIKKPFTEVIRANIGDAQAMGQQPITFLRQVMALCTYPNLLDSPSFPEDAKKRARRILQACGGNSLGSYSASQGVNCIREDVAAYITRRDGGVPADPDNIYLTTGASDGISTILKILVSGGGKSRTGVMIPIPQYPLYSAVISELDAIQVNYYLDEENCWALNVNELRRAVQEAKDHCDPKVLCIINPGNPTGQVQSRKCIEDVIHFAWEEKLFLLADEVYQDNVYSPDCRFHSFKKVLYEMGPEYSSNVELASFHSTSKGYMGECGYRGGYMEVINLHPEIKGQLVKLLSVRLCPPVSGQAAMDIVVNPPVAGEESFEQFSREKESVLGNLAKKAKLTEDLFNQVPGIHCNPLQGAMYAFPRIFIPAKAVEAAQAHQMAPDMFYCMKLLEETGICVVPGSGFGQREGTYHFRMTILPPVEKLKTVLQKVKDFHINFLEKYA
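Fluorescence read-out: pyruvate from GPT2 turnover coupled to pyruvate oxidase, HRP and Amplex Red (0.2mM ThPP, 0.2U/mL PO and HRP, 50uM Amplex final). Substrates 250uM a-KG, 2mM L-alanine; enzyme 10ng/uL; 30 min RT.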
3T3 cytotox: kills NIH 3T3 cells. NIH 3T3 viability, CellTiter-Glo ATP luminescence, 48-72 h. Potency, µM (series often up to 96.7 µM), inactives show top-dose activity change, negative = cytotoxicity, actives largely listed as inhibitors. 94,000 tested, 4.3% active; note: nearly all actives have a fitted effect of over 55% in size
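Luminescent ATP readout (CellTiter-Glo, 10 min RT) after 48 or 72 hr compound exposure of NIH 3T3 cells seeded at 400 cells/well in 1536-well format; quantitative HTS.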
NPR1 antag: human Npr1 receptor antagonism; P16066; HEK293 hNpr1 GloSensor cGMP, ANP-stimulated luminescence; Potency, µM (series often up to 46.3 µM), for inactives: top-dose activity change, negative = inhibition, most hits filed as inhibitors; 76,000 tested, 1.6% active; calls by dose curve; note: nearly all actives have a fitted effect of over 60% in size
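HEK293 cells stably expressing human Npr1 and cGMP GloSensor pGS-40F, loaded 2 h with 2% GloSensor reagent, given compound 30 min at room temperature. Luminescence read before and 20 min after 0.1 nM hNppA.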
FLuc inh: blocks purified firefly luciferase enzyme activity; purified P. pyralis luciferase, luminescence, biochemical; Potency, µM (top dose mostly 115 µM), most hits filed as inhibitors; 76,000 tested, 2.5% active; note: nearly all actives have a fitted effect of over 65% in size
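Inhibitors were tested against purified firefly luciferase in a biochemical, low-substrate format (both substrates at 10uM) and luminescence measured with a CCD imager.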
* hit, by the source's call; i = inactive; ? = inconclusive; · = no result given; ! = not active in a repeat; [ ] = another dose, or the depositor's remark. Rows were chosen to be rich in hits. Some 10% of all compounds tested hit in one or more screens of this group. Unless noted, calls come from the whole dose curve; as a rule, active = well fitted curve in the direction sought with a large enough effect; inconclusive = small, poorly fitted or top-dose-only effect, or another doubt; inactive = no such curve, though single readings can be large; an effect the other way counts as inactive or inconclusive. % is set by controls: 0 for no effect and ±100 for the full control effect; potency is the fitted concentration of half-maximal effect.

SMILES	HEK293 tox	GPT2 inh	3T3 cytotox	NPR1 antag	FLuc inh
Cn1ccc2cc(-c3ccc4ncn(Cc5ccccn5)c(=O)c4n3)ccc21	-23.2%[172 µM]	-0.2%[88.5 µM]	89.1µM*	-2.3%[70.6 µM]	44.7µM*
CC1=C[C@@H](CNC(=O)c2cccnc2)[C@H](C(C)C)C[C@H]1CC(=O)N1CCCC1	-15.4%[172 µM]	-2.0%[88.5 µM]	-9.9%[138 µM]	-11.9%[70.6 µM]	63.1µM*
CNC(=O)[C@@H]1CN(S(=O)(=O)c2cccc(C#N)c2)C[C@H]1COC	-7.5%	i	-9.9%	7.3%	i
Cc1ccc(C(=O)Nc2ccc3c(N4CCOCC4)ncnc3c2)cc1F	?	0.9%	11.2µM*	-10.7%	?
Fc1ccccc1CN1CCOC[C@H]1c1ncc(-c2cccc(Cl)c2)[nH]1	79.4µM*	i	79.4µM*	-18.7%[70.6 µM]	i
O=C1NCCN2CC3(CCN(C(=O)NCc4ccccc4)CC3)CC12 (centres undefined)	0.9%	3.9%	-9.6%	-1.1%	i
CC(=O)N1CCC(N2C[C@H](O)C[C@H]2c2nc(-c3cccc(C)c3)no2)CC1	?	-5.6%[88.5 µM]	?	-7.9%[70.6 µM]	20µM*
NC(=O)COc1ccc(C(=O)N[C@@H]2CN(C(=O)NC3CCCCC3)CCC[C@H]2O)cc1	i	-0.8%[88.5 µM]	0.1%[174 µM]	7.6%[70.6 µM]	i
COCCN1C(=O)CS(=O)C12CCN(C(=O)NCc1ccc(OC)cc1)CC2 (centres undefined)	-8.0%	i	2.7%	6.1%	i
COc1cccc(-c2ccc(CN3CCCC(NC(=O)c4ccc(F)cc4)C3)cc2)c1 (centres undefined)	11.2µM*	-6.9%	31.6µM*	·	·
CC(=O)Nc1ccc(-c2ccc(=O)n3c2[C@@H]2C[C@@H](CN(S(=O)(=O)c4ccc(Cl)cc4)C2)C3)cc1	14.1µM*	-6.0%	-7.3%	2.9%	i
COc1ccccc1CN1CC(c2noc(-c3cc(C)cc(C)c3)n2)CC1=O (centres undefined)	44.7µM*	0.9%	?	4.2%	i
C[C@]1(Cn2ccnn2)[C@H](C(=O)O)N2C(=O)C[C@H]2S1(=O)=O	·	i	·	·	·
Cc1cnc(C(=O)N[C@@H]2CCC[C@@H]2C(=O)N(C)C)cn1	-14.9%	-11.6%	-5.6%	8.1%	i
c1csc(-c2nc3ccncc3[nH]2)c1	?	2.4%[88.5 µM]	100µM*!	11.0%[70.6 µM]	?
Cc1nc(-c2ccc(F)cc2)n(CC(=O)Nc2ccc(F)c(Cl)c2)c(=O)c1CCO	35.5µM*	-11.0%	?	-23.6%	i
CN(C)c1ccc(CN2CCNc3cnc(-c4ccccc4)cc3C2)cc1	100µM*	i	?	-15.0%[70.6 µM]	i
CC1=NS(=O)(=O)N(C)C=C1C(=O)OCc1nc(C2CC2)no1	-2.6%	i	-3.1%	-4.7%	i
Cc1ccccc1S(=O)(=O)N1CCC(CCC(=O)NCCN2CCOCC2)CC1	-5.1%	i	-6.5%	0.1%	i
CCCCN1CC2(CCCN(C(=O)c3ccn4nnnc4c3)C2)CCC1=O (centres undefined)	3.8%	i	-18.3%	-0.9%	i
COc1ccc(-c2ccnc3nc(Cc4ccc(F)cc4)nn23)cc1OC	?	-9.3%	?	6.5%	i
COc1ccc(-c2cc(C(=O)NCC(C)C)c3c(C4CCCN4)nn(C)c3n2)cc1 (centres undefined)	?	3.6%	31.6µM*	·	·
CN1CCC(OC2CCN(C(=O)c3ccc(Br)cc3)CC2)CC1	?	i	-21.8%	1.9%	i
C[S+](=O)([O-])c1cccc(NC(=O)c2nnn3c2CN(Cc2cccc(Cl)c2)C(=O)CC3)c1	?	-15.0%	?	3.4%	i
COc1ccc(-c2cc(-c3cccnc3)c3cncn3c2)cn1	?	-20.7%[88.5 µM]	?	-8.8%[70.6 µM]	i
SMILES	HEK293 tox	GPT2 inh	3T3 cytotox	NPR1 antag	FLuc inh
O=C(Nc1ccc(Cl)cc1)N1Cc2[nH]cnc2C[C@H]1c1nc(-c2ccc(OC(F)(F)F)cc2)no1	20µM*	-17.9%	25.1µM*	?	i
COC1C(=O)N(c2cccc(F)c2)C12CCN(C(=O)c1cccnc1)CC2 (centres undefined)	-5.6%	2.2%	-17.2%	1.0%	i
COc1ccc(C(=O)NC2CCN(Cc3cccc(-c4cccc(C)c4)c3)CC2)cc1	35.5µM*	1.6%	?	·	·
CN1CC(=O)N(C2CCC2)Cc2c1ncnc2N1CCC(c2ccccc2)CC1	44.7µM*	i	?	-0.4%	i
COC(=O)c1ccc2nc(C[C@@H]3C[C@@H](C(C)C)[C@H](CNC(=O)c4cccnc4)C=C3C)[nH]c2c1	?	3.2%	?	-4.8%	i
CCN1c2cc(C(=O)Nc3cccc(OC(F)(F)F)c3)ccc2C(=O)N2CCCCCC21 (centres undefined)	?	i	28.2µM*	-6.3%	i
Cn1c(CN2CCC(O)CC2)nnc1C1CCCN(Cc2ccccn2)C1 (centres undefined)	i	2.0%	1.8%	3.0%	i
Cc1nn2c(c1-c1ccccc1Oc1ccccc1)N(CC1CCOCC1)CCC2	?	1.9%[88.5 µM]	?	-15.8%[70.6 µM]	i
Cn1ncc2c(C(=O)NC3CC3)cc(-c3ccc(Cl)nc3)nc21	?	-3.1%[88.5 µM]	?	·	·
CN(C)C(=O)N1CCN(C(=O)c2nc3cccnc3n(CCc3ccccc3)c2=O)CC1	i	3.4%	-5.9%	·	·
COc1ccc2[nH]c(C[C@@H]3C[C@@H](C(C)C)[C@H](CNCc4cccnc4)C=C3C)nc2n1	63.1µM*	0.5%[88.5 µM]	89.1µM*	-16.3%[70.6 µM]	i
COc1ccccc1-c1noc(CCC(=O)N2CCc3c(nc4cc(-c5ccccc5)[nH]n4c3=O)C2)n1	?	i	-20.9%	-12.9%	i
CC(C)C(O)C1CCN(c2nccc(-c3cc(C(=O)O)ccn3)n2)CC1 (centres undefined)	-18.1%	-13.1%	-11.4%	0.2%	50.1µM*
Cc1c(-c2ccccc2F)[nH]c2ccc(CNC(=O)C3CCNC3)cc12 (centres undefined)	?	i	?	-18.2%	20µM*
O=C(O)CCC(=O)N1Cc2ccccc2CC2(CCCN2Cc2cccnc2)C1 (centres undefined)	i	-8.3%	i	·	·
NCCNc1cccc2ccccc12	·	i	·	·	·
COc1cccc(-c2ccc(CN3CCCC(NC(=O)Cc4ccccn4)C3)cc2)c1 (centres undefined)	39.8µM*	i	?	·	·
COc1cccc(CNC(=O)C2CCCN(c3nccc(Nc4ccccc4OC)n3)C2)c1 (centres undefined)	?	i	31.6µM*	·	·
Cc1cc(C)cc(-c2ccc(CN3CCCC(c4nc5ccc(F)cc5c(=O)[nH]4)C3)cc2)c1 (centres undefined)	39.8µM*!	2.4%	17.8µM*	-15.3%	i
